These results are taken from PubChem BioAssay AID687009 (National Center for Advancing Translational Sciences (NCATS), 2013).

The structures appear in SMILES notation. Inconclusive results are not listed. Active and inactive are the calls of the source. The call rests on the fitted dose curve; in most records, active means well fitted curve in the direction sought with a large enough effect; inconclusive means small, poorly fitted or top-dose-only effect, or another doubt; inactive means no such curve, though single readings can be large or run the other way.

The target in the test is Lysine-specific histone demethylase 1A (Homo sapiens) (UniProt O60341). In words: qHTS Assay for Inhibitors of Human Jumonji Domain Containing 2E (JMJD2E): Counterscreen with LSD1. The following applies: Amplex Red/HRP fluorescence; series mostly up to 57.1 µM; activity, negative = inhibition: at the top concentration. The text has this: The fine interplay among methylation states of several lysine residues on the tails of histone proteins is a major determinant of the transcriptional state of the associated DNA coding regions and is commonly referred to as the histone code. Histone lysine demethylases catalyze the removal of methyl groups from methylated lysine sidechains on histones H3 and H4, thus antagonizing the reactions catalyzed by histone lysine methyltransferases. […] In search for novel inhibitors of JMJD2E demethylase, a member of the largest set of histone demethylases belonging to the Fe(II) and 2-oxoglutarate oxygenase (2OG) superfamily, we performed a quantitative high-throughput screen (Inglese 2006) by using an assay which utilizes a trimethylated peptide substrate corresponding to a fragment of histone H3 (sequence ARKme3STGGK) with detection of the formaldehyde co-product in real time by a formaldehyde dehydrogenase (FDH) coupled reaction. FDH catalyzes oxidation of formaldehyde to formic acid with the concomitant reduction of the non-fluorescent beta-nicotinamide adenine dinucleotide hydrate (NAD+) cofactor to the fluorescent NADH co-product. Compounds that were validated hits were screened against the histone LSD1 histone demethylase. […] NIH Chemical Genomics Center [NCGC] NIH Molecular Libraries Probe Centers Network [MLPCN] MLPCN Grant: MH084681 Assay Submitter (PI): Udo Oppermann, Structural Genomics Consortium, University of Oxford
The assay was performed in a buffer containing 10 mM HEPES, Na pH 7.5, 5 mM MgCl2, 50 mM KCl, 0.01% Nonidet P-40, and 0.1% BSA. LSD1 was sourced from BPS Bioscience (Cat. No. 50100, San Diego, CA) and the substrate peptide was synthesized and purified by Tufts University Core Facilities (Boston, MA). Reagents (3 microL) containing either buffer-only (inhibited control) or LSD1 (120 nM) were dispensed into a 1,536-well Aurora black solid bottom cycloolefin plate (see Table 1 for protocol steps). Compounds (23 nL) were transferred via Kalypsys pintool equipped with a 1,536-pin array. The plate was incubated for 10 min at room temperature, followed by the addition of 1 microL 4 X substrate (10 mM HEPES, pH 7.5, 8 U/mL HRP, 800 µM Amplex Red, and 200 microM H3K4Me2 peptide [Sequence H-ARTXQTARKSTGGKAPRKQLA-NH2, where X = Nepsilon,Nepsilon-dimethyl-L-lysine]) to start the reaction. The plate was then centrifuged at 1,000 rpm for 15 seconds, and the fluorescence intensity was recorded on a ViewLux High-throughput CCD imager (Perkin-Elmer) using standard TAMRA optics (525 nm excitation and 598 nm emission). The plate was then incubated for 30 min at room temperature, and a second read on the ViewLux was performed. The fluorescence intensity difference over the 30 min was used to calculate the respective reaction rate for each well.
For orientation: In qHTS, concentration-response curves come from the screen itself.
With `O=C(O)c1ccc(O)c2ncc(-c3ccc(N4CCOCC4)cc3)cc12`, the “activity, negative = inhibition” value was -20.2% (inactive).

With `O=C(O)c1ccc(O)c2ncccc12`, the “activity, negative = inhibition” value is -17% (inactive).

On to `CN(C)CCCN1CCCN(C(=O)c2cccc(-c3cc(O)c4ncccc4c3)c2)C1`, for which the Potency was 10.8 µM (active).

With `O=C(O)c1ccc(O)c2ncc(C3CCNCC3)cc12`, the “activity, negative = inhibition” value is -15% (inactive).

On to `O=C(O)c1ccc(O)c2ncc(-c3cccc(N4CCOCC4)c3)cc12`, for which the “activity, negative = inhibition” value was -17.8% (inactive).

As to `CN1CCN(C(=O)c2ccc(-c3cnc4c(O)ccc(C(=O)O)c4c3)cc2)CC1`, the “activity, negative = inhibition” value was -15.6% (inactive).

`NC(=O)c1ccnc2c(O)cccc12`: the “activity, negative = inhibition” value is -17.5% (inactive).

As for `O=C(O)c1ccc(O)c2ncc(-c3ccc(C(=O)N4CCNCC4)cc3)cc12`, the “activity, negative = inhibition” value is -16.8% (inactive).

As to `CN(C)CCCNC(=O)c1ccc(-c2cnc3c(O)ccc(C(=O)O)c3c2)cc1`, the “activity, negative = inhibition” value is -17.5% (inactive).

Turning to `O=C(O)c1ccnc2c(O)cccc12`, the “activity, negative = inhibition” value was -19% (inactive).
